# Screens (PubChem BioAssay)
# DT40 TDP1 no CPT = qHTS for Inhibitors of human tyrosyl-DNA phosphodiesterase 1 (TDP1): qHTS in cells in absence of CPT; AID 686978, 2013; DT40 Tdp1-/- hTDP1 cells, no CPT, ATP luminescence, 48 h; Potency, µM (highest dose often 46.2 µM), for the others: at the highest dose activity change, negative = growth inhibition, most hits filed as inhibitors; 420,000 tested, 15% active; also: % is scaled to controls: 0 for no effect and ±100 for the full control effect; nearly all actives have a fitted effect of over 55% in size
#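 Luminescent ATP content (CellTiter-Glo) served as the growth readout. Knockout chicken DT40 cells expressing human TDP1 were exposed to compounds without camptothecin for a minimum 48 hr at 37 °C.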
# ClpP mod = qHTS Assay for Activators of ClpP | ATP-dependent Clp protease proteolytic subunit (Bacillus subtilis (strain 168)), P80244 | 340,000 tested, 1.9% active | purified B. subtilis ClpP, FRET peptide cleavage, 20 min | Potency, µM (series often up to 57.5 µM), for the others: at the highest dose activity change, negative = active; active = well fitted falling curve with a large enough effect; inconclusive = small, poorly fitted or top-dose-only effect; inactive = no such curve, though single readings can be large or run the other way; also: the source files actives as falling curves though it sought activators and does not explain the sign; nearly all actives have a fitted effect of over 65% in size
#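 ClpP 10 microg/mL final, pH 8 Tris/KCl buffer with BSA, glycerol, Tween-20; compound pinned in; FRET-FV substrate; RT 20 min; Ex320/Em430; ΔFRET vs ADEP 5.8 microM, DMSO, no enzyme.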
# DT40 TDP1 CPT = DT40-hTDP1 cell growth loss with CPT | Potency, µM (highest dose often 46.2 µM), for the others: at the highest dose activity change, negative = growth inhibition, actives largely listed as inhibitors | chicken DT40 Tdp1-/-;hTDP1 cells + 20 nM CPT, ATP luminescence, 48 h | 420,000 tested, 12% active; also: % is scaled to controls: 0 for no effect and ±100 for the full control effect; nearly all actives have a fitted effect of over 55% in size
#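 Cell growth measured by CellTiter-Glo luminescence after a minimum 48 h, 37 C compound exposure with 20 nM CPT in Tdp1-knockout DT40 cells stably expressing hTDP1, seeded 400/well; qHTS titration format.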
# TDP1 block = blocks human tyrosyl-DNA phosphodiesterase 1; 350,000 tested, 0.28% active; Q9NUW8; Potency, µM (doses to about 130 µM), for inactives: top-dose activity change, negative = inhibition, actives largely listed as inhibitors; recombinant TDP1, AlphaScreen DNA substrate cleavage; also: % is scaled to controls: 0 for no effect and ±100 for the full control effect; nearly all actives have a fitted effect of over 40% in size
# Target sequence (Q9NUW8 whole entry, looked up): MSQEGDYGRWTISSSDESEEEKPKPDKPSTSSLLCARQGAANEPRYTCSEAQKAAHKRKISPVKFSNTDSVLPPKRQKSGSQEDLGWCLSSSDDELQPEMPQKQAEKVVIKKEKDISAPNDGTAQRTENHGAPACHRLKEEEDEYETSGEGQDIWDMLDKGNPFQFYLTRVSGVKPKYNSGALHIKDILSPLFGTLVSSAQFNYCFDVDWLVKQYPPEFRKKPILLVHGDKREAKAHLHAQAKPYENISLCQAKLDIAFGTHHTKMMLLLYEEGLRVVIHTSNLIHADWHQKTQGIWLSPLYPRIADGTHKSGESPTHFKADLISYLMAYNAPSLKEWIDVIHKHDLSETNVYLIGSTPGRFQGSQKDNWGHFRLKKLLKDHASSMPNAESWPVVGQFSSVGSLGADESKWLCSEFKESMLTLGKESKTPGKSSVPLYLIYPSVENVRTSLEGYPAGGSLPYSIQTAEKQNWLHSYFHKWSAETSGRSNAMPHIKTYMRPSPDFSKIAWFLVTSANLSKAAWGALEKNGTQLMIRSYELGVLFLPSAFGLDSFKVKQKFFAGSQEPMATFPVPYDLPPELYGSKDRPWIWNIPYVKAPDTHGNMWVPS
#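 Signal: AlphaScreen proximity between streptavidin donor and anti-FITC acceptor beads on intact substrate. Reaction: Tdp1 1 nM, substrate 15 nM final, 5 min RT after 15 min compound preincubation.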
# * hit, by the source's call; u = inconclusive; x = not tested or not shown; [ ] = another dose, or the depositor's remark. Sampled rows, rich in hits. Any-hit rate of the full collection: about 17%. Unless noted, calls follow the shape of the dose curve; as a rule, active = well fitted curve in the direction sought with a large enough effect; inconclusive = small, poorly fitted or top-dose-only effect, or another doubt; inactive = no such curve, though single readings can be large; an effect the other way counts as inactive or inconclusive. Potency is read from the fitted curve at half-maximal effect.
SMILES,DT40 TDP1 no CPT,ClpP mod,DT40 TDP1 CPT,TDP1 block
CC1(C2CC(C(F)(F)F)n3nc(C(=O)O)cc3N2)CC1 (stereo unspecified),-5%,x,6%,-8%
CCc1cccc(NC(=O)C2CCCN2S(=O)(=O)c2ccc3c(c2)CC(C)N3C(C)=O)c1 (stereo unspecified),12µM*,2%,u,x
CCN(CC)S(=O)(=O)c1nnc(NC(=O)COc2ccc(Cl)cc2)s1,-13%,-1%,u,6%
CC(CCO)Nc1nc2c(c(=O)n(C)c(=O)n2C)n1Cc1cccc(Br)c1 (stereo unspecified),21µM*,-4%,12µM*,7%
COc1ccc(C(C(=O)NC2CCCCC2)N(Cc2cccnc2)C(=O)c2snc(C(N)=O)c2N)cc1 (stereo unspecified),-10%,x,-20%,1%
O=C(CCl)N(C1CCCC1)C1CCS(=O)(=O)C1 (stereo unspecified),15µM*,x,18µM*,5%
COc1cccc(-c2cccc3c2NC(=O)C3(C)Cc2cccc(F)c2)c1 (stereo unspecified),21µM*,-6%,u,x
Cc1ccc(NC(=O)CSc2nc3ccccc3c(=O)n2CCCC(=O)N2CCCC2)cc1,21µM*,0%,18µM*,8%
COc1cc(-c2nnc(-c3cc(-c4ccccc4)nc4ccccc34)o2)cc(OC)c1OC,u,x,-16%,x
Cn1c(=O)cc(OCCCC(=O)Nc2ccc(F)cc2)c2ccccc21,15µM*,-6%,13µM*,7%
CCCn1cnc2scc(-c3ccc(C)c(C)c3)c2c1=O,21µM*,x,u,0%
Cc1ccc(OCC(=O)Nc2ccc([N+](=O)[O-])cc2)cc1,5%,-1%,-4%,-1%
N#C/C(=C\c1ccc(O)c(O)c1)C(=O)Nc1ccccc1,10µM*,0%,24µM*,19%[56.1 µM]
Cc1ccc(S(=O)(=O)N(CC(=O)O)Cc2ccccc2)cc1,-10%,5%,-20%,6%
CCCn1nnc(NC(=S)NC(=O)c2cccs2)n1,18µM*,1%,21µM*,1%
Cc1ccc(/C=C(\NC(=O)c2ccc(C)cc2)C(=O)NCCCn2ccnc2)cc1,-12%,x,-2%,4%
Cc1cccc(NS(=O)(=O)c2ccc(C(=O)N3CC(C)OC(C)C3)cc2)c1C (stereo unspecified),u,-1%,u,0%
Cc1onc(-c2c(F)cccc2Cl)c1C(=O)Nc1cc2cc([N+](=O)[O-])ccc2oc1=O,2%,0%,-17%,x
CCCCCCN1C[C@@H](O)[C@H](n2cc(COC(=O)c3ccccc3)nn2)C[C@@H]1c1ccccc1,u,2%,u,x
CCC(=O)NC(c1ccc(C)cc1)c1cc(Cl)c2cccnc2c1O (stereo unspecified),x,x,x,2%
O=c1nc2ccccc2c2n1CC(CN1CCN(c3ccccc3F)CC1)N2 (stereo unspecified),13µM*,-6%,u,3%
COc1ccc(Br)c2c1-c1nc(NC(=O)c3ccccc3F)sc1C2,18µM*,-7%,21µM*,5%
COc1cccc(NC(=O)CSCc2cc(=O)c3ccc(C)c(C)c3[nH]2)c1,-18%,-2%,-2%,-3%
COc1cc(CNc2ncnc3c2ncn3[C@H]2CN(Cc3ccncc3)C[C@@H](CO)O2)cc(OC)c1OC,13µM*,-2%,13µM*,x
COC(=O)C1=CN(CC2CCCO2)C=C(C(=O)OC)C1c1ccsc1 (stereo unspecified),2%,u,12%,0%
SMILES,DT40 TDP1 no CPT,ClpP mod,DT40 TDP1 CPT,TDP1 block
CCN(CC)CCCNC(=O)c1cn(CC(C)C)c(=O)c2c1c1ccccc1n2C,-19%,16µM*,15%,-1%
COc1ccc(C2C=C(c3ccccc3)Nc3nc(NS(=O)(=O)c4ccc(C)cc4)nn32)cc1 (stereo unspecified),-19%,u,-12%,11%
Cc1ccc(S(=O)(=O)NNC(=O)C(O)(c2ccccc2C)c2ccccc2C)cc1,u,0%,-12%,3%
COc1ccc(S(=O)(=O)NC(C(=O)OCC(=O)Nc2ccc(N3CCOCC3)cc2)C(C)C)cc1 (stereo unspecified),u,1%,-24%,x
Cc1cc(Cl)ccc1C(=O)C1CCCN(C(=O)c2cc(C(C)C)no2)C1 (stereo unspecified),-22%,-1%,u,5%
Cc1ccc(N2C(=O)C3C4C=CC(CNC(=S)N5CCN(c6ccccc6)CC5)(O4)C3C2=O)cc1 (stereo unspecified),18µM*,1%,18µM*,7%
OCC[N+]1(CCc2ccccc2)CCOCC1,-8%,1%,-13%,x
Cc1cc(OCC(=O)N2CCc3ccccc3C2)c(C)cc1Br,16µM*,x,u,x
COc1cccc(OC2(C)CCN(Cc3cccn3-c3nccs3)C2)c1 (stereo unspecified),21µM*,-6%,23µM*,x
COc1ccc(NC(=O)CSc2cc(C(=O)c3nccn3C)c3ccccc3n2)cc1,u,x,1%,3%
CCOC(=O)/C(C#N)=C\c1ccc(N2CCN(C/C=C/c3ccccc3)CC2)cc1,21µM*,1%,u,1%
O=C(C1CCCCC1)N(CCN1CCN(c2ccccc2CO)CC1)c1ccccn1,10µM*,x,u,4%
COc1ccc(NC(=O)N(C)[C@H]2C[C@H]3c4[nH]c5ccccc5c4CCN3C(=O)[C@H]2[C@H](C)O)cc1,u,4%,-25%,x
COc1cc(CNc2ncnc3c2ncn3[C@H]2CN(Cc3ccc(C(=O)O)cc3)C[C@@H](CO)O2)cc(OC)c1OC,10%,-3%,1%,x
O=C(NC1CCCCC1)c1cnn2c1NC(=C1CC1)C=C2C(F)F,u,-2%,u,x
NS(=O)(=O)c1ccc(CCNC(=O)COC(=O)C2CCN(c3ccc(C(F)(F)F)cn3)CC2)cc1,-12%,-13%,-31%,x
CCOc1ccc(C(=S)N2CCCC2)c(OCC)c1,u,0%,21µM*,5%
CCc1nccn1-c1cc(C(C)(C)C)nc2c(-c3ccc(Cl)cc3)cnn12,18µM*,-8%,u,4%
COc1ccc(C(O)(CCN2CCCCC2)C2CCCCC2)cc1 (stereo unspecified),21µM*,-1%,u,x
Cc1ccc2oc(/N=C(\N)NC(=O)C3CC3)nc2c1,4.6µM*,-2%,9.2µM*,3%
